# Only some compounds are listed: those with a hit (about 4.2% of all), similar ones and a draw of the others.
# 12-LOX inh: inhibitors of human 12S-lipoxygenase ALOX12 | Potency, µM (highest dose often 108 µM), without a hit: top-dose activity change, negative = inhibition, actives largely listed as inhibitors | purified 12hLO, xylenol orange hydroperoxide absorbance | AID 1671190 | 580,000 tested, 1.1% active | P18054
#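 Hydroperoxide product was detected by ferrous iron/xylenol orange as the 573 to 405 nm absorbance ratio. Arachidonic acid at 40 uM (final) was turned over for 30 min at room temperature by 150 nM human 12hLO, pH 7.0 Hepes buffer, after 15 min compound preincubation.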
# PLK1 PBD inh: blocks phosphopeptide binding to human PLK1 polo-box domain; P53350; Plk1 PBD binding of FITC phosphopeptide, fluorescence polarization; Potency, µM, inactives show max response, negative = inhibition, most hits filed as inhibitors; 360,000 tested, 2.8% active; AID 720504; further: series mostly up to about 57 µM; nearly all actives have a fitted effect of over 65% in size
# Sfp inh: inhibitors of Bacillus subtilis Sfp phosphopantetheinyl transferase. Potency, µM, for the others: largest response in the series, negative = inhibition, hits mostly inhibitors. Biochemical Sfp PPTase activity, qHTS. Q9F4F7. 310,000 tested, 3.5% active;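 further: the enzyme is Sfp with the accession as filed and its product quenches rhodamine fluorescence; 0% = enzyme reaction without inhibitor and -100% = no enzyme wells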
#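 Fluorescence-quenching assay with 15 nM Sfp, 5 uM rhodamine-CoA and 12.5 uM BHQ-2-labelled ybbR peptide in pH 7.6 Hepes/MgCl2 buffer. Enzyme was pre-incubated with compound for 15 min at room temperature. Rate was taken from the 30-min fluorescence change (525/598 nm).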
# VDR inh: inhibitors of human vitamin D receptor; Potency, µM, for inactives: max response, negative = inhibition, usual class: inhibitors; AID 504847; P11473; VDR-SRC2-3 peptide fluorescence polarization, 2 h; 400,000 tested, 0.93% active
# Target sequence (P11473 whole entry, looked up): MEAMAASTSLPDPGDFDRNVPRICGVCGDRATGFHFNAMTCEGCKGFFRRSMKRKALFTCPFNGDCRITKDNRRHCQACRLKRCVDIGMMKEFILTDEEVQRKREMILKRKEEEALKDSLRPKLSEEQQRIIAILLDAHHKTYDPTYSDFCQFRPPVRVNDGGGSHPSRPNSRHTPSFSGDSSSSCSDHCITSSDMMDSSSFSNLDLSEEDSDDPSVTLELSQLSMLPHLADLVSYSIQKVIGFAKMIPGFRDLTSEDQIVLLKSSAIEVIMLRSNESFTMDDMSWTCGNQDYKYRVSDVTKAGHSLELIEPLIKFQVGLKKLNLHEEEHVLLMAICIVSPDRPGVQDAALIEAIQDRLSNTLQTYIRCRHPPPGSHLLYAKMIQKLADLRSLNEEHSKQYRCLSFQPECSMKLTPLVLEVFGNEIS
#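 VDR–SRC2-3 interaction, FP format. Cmpds 23 nl via pintool, brief spin, 2 h ambient incubation.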
# Active calls of the source: *; i = inactive; ? = inconclusive; . = no result given; ! = a repeat was not active; [ ] = dose if it differs, or a comment. The call rests on the fitted dose curve; in most records, active means well fitted curve in the direction sought with a large enough effect; inconclusive means small, poorly fitted or top-dose-only effect, or another doubt; inactive means no such curve, though single readings can be large; an effect the other way counts as inactive or inconclusive. Unless noted, on the % scale 0 is the no-effect control and ±100 the full control effect; potency means the concentration at half of the fitted maximal effect.
SMILES,12-LOX inh,PLK1 PBD inh,Sfp inh,VDR inh
CCOC(=O)c1c(-c2ccccc2Cl)csc1NC(=O)CN1CCOCC1,-1%,.,.,.
Clc1cccc(-n2ncc3c(NCCCn4ccnc4)ncnc32)c1,9%,.,.,4%
OCc1cc(C(O)CNCCCCCCOCCCCc2ccccc2)ccc1O (configuration not stated),-13%,-15%,56µM*!,1%
CC[Si](C)(CC)COC(=O)CCC[N+](C)(C)C,28µM*,.,.,.
Cc1cc(CNC(=O)[C@@H]2CCC[C@@H](NC(=O)c3cc(C)n(C)n3)CN(C)C(=O)C2)no1,64%[176 µM],.,.,.
O=C(O)c1cc(-c2ccco2)nn1-c1ccc(Cl)cc1,?,?,16µM*,?
CCCCCCCCC(=O)c1c(OC)oc(C=O)cc1=O,7.1µM*,?,.,.
Cc1cc(C2=NNC(=NCCc3ccccc3)SC2)c(C)n1CC1CCCO1 (configuration not stated),?,-18%,50µM*,-12%
COCc1cn(C[C@H]2C[C@@H](NC(=O)c3cccnc3)[C@H](O)[C@@H]2O)nn1,-19%[176 µM],.,.,.
COc1ccccc1/C=C1\SC(=S)N(C(C(=O)O)c2ccccc2)C1=O (configuration not stated),?,24µM*,56µM*,-2%
CC1/C=C/C=C/C=C/C=C/C=C/C=C/C=C/C(OC2OC(C)C(O)C(N)C2O)CC2O[C@@](O)(CC(O)CC(O)C(O)CCC(O)CC(O)CC(=O)OC(C)[C@H](C)C1O)CC(O)C2C(=O)O (some centres not stated),.,.,-65%,50µM*
COc1ccc(NS(=O)(=O)c2ccc(NC(=S)NC(=O)c3ccc(Br)cc3)cc2)nn1,25µM*,-8%,-27%,-21%
CC(=O)N1CCN(c2ccc(NCc3cccc4ccccc34)cc2)CC1,?,24µM*,-22%,?
COc1ccc(NC(=O)N[C@@H]2C=C[C@@H](c3c(C)nn(-c4ccc(C(C)C)cc4)c3C)C2)cc1,1%,.,.,.
COc1cccc(N2C(=O)NC(=NC3CCCCC3)C23CCCN(CC2CC2)C3)c1 (configuration not stated),8%[6.33 µM],.,.,.
Cc1cc2nc(/C(C#N)=C/c3ccncc3)[nH]c2cc1C,-3%,27µM*,0%,22µM*
CCCC(=O)NC(c1ccc(Cl)cc1)c1ccc2cccnc2c1O (configuration not stated),-20%,4%,21%,14%
CCOC(=O)c1c(C)n(CCOc2ccccc2)c2ccc(O)cc12,?,1%,71µM*,-2%
O=c1c(C(c2ccc(O)cc2)c2c(O)nc3n(c2=O)CCS3)c(O)nc2n1CCS2,391%,6µM*,14µM*,?
O=C(NCc1ccccc1)[C@@H]1CCCN1C(=O)[C@@H]1CCCN1C(=O)c1cccc2ccccc12,5%,2%,.,.
C[C@H](NC(=O)c1[nH]cnc1C(=O)Nc1ccc(CNC(=O)OC(C)(C)C)cc1)C(=O)OC(C)(C)C,6%,21µM*,27%,?
CC(C)(C)c1cc(N)c(O)c(Cl)c1,18µM*,.,.,.
Cc1cc(O)c(C(=O)/C=C/c2ccc(Cl)cc2)c(=O)o1,7%,-11%,3%,?
N#Cc1ncn(CCC(=O)Nc2ccc(Cl)cc2F)n1,56%,.,.,.
CN(Cc1cccs1)c1ncnc2sccc12,0%,-6%,79µM*,7%
SMILES,12-LOX inh,PLK1 PBD inh,Sfp inh,VDR inh
Cn1c(=O)[nH]c(=O)c2c1nc(N/N=C/C(Br)=C/c1ccccc1)n2CCO,116%,?,56µM*,-18%
N#C/C(=C\c1cc(Cl)cc(Cl)c1O)C(=O)NC1CCCCC1,7.1µM*,-17%,-5%,-2%
O=c1[nH]c2c(s1)C=Nc1ccccc1N2,-4%,13µM*,10%,4%
COC(=O)c1ccc(NC(=O)c2ccccc2N(C)S(C)(=O)=O)cc1,20%,-5%,-1%,16%
O=C(NC(=S)Nc1ccc2c(c1)OCCO2)c1cccc2ccccc12,16µM*,-3%,-6%,10%
CN1/C(=C\C(=O)COC(=O)c2ccccc2O)C(C)(C)c2ccccc21,-14%,-1%,-6%,4%
O=C(O)CCSc1ccc([N+](=O)[O-])cc1[N+](=O)[O-],-16%,12µM*,45µM*,?
COc1ccc2c(c1)OCC(Cc1ccc(OC)c(OC(C)=O)c1)C2=O (configuration not stated),.,.,-8%,-12%
NS(=O)(=O)c1ccc(-c2ccc(C=O)o2)cc1,-5%,-4%,12%,-2%
Cc1cccc(C(=O)NC(=S)NCc2ccccc2)c1,?,1%,.,-15%
Cc1cc(-n2c(C)cc(C(=O)CN3C(=O)C(=O)N(C)C3=O)c2C)no1,-2%,-11%,.,2%
CCc1ccc(NC(=O)CCS(=O)(=O)c2cccc3nsnc23)cc1,0%,-24%,79µM*,-2%
CC(=O)[C@]1(O)Cc2c(O)c3c(c(O)c2[C@@H](O[C@H]2C[C@H](N)[C@H](O)[C@H](C)O2)C1)C(=O)c1ccccc1C3=O,.,5.3µM*,-21%,?
CCCN(CCC)CC1=C(C(=O)OCC)C(c2ccc(C)cc2)NC(=O)N1 (configuration not stated),14µM*,.,.,.
NC(=S)NN=C1c2cc(Cl)ccc2-c2c1cc(Cl)cc2[N+](=O)[O-],.,?,.,-23%
Cc1c(NC(=S)/C=C2\N(C)c3ccccc3C2(C)C)c(=O)n(-c2ccccc2)n1C,?,?,50µM*,-9%
Cc1ccc(/C=C2\CCCC3=C2NC(=S)NC3c2ccc(C)cc2)cc1 (configuration not stated),?,?,25µM*,?
C=CCNC(=O)c1ccc(-c2cccc([N+](=O)[O-])c2)o1,-1%,-3%,18%,4%
Cc1ccc(CN2C(=O)c3ccccc3Sc3ccc(C(=O)NC4CCCC4)cc32)cc1,-16%,.,.,11%
C/C(=N/NC(=O)c1ccc(Br)o1)c1cccc(NC(=O)c2ccc(C)o2)c1,1%,7.5µM*,8%,?
c1coc(-c2ncc[nH]2)c1,0%,-4%,-26%,5%
CCNC(=S)NNC(=O)c1cccn(Cc2ccc(Cl)cc2Cl)c1=O,?,-13%,13%,-3%
CCOC(=O)/C=C/C(=O)OCC(=O)Nc1c(Cl)cccc1Cl,-8%,-27%,5%,?
CCN(CC(=O)NCc1ccc(F)cc1)C(=O)CN1CCN(c2ccccc2OC)CC1,-15%,-4%,9%,-23%
CC(O)[C@@H]1NC(=O)[C@H](CCCN)NC(=O)[C@@H](Cc2c[nH]c3ccccc23)NC(=O)[C@H](Cc2ccc(O)cc2)NC(=O)[C@@H](NC(=O)[C@H](N)Cc2ccccc2)CSSC(C)(C)C(C(=O)N[C@H](C(N)=O)[C@@H](C)O)NC1=O (some centres not stated),.,.,23%,2%
SMILES,12-LOX inh,PLK1 PBD inh,Sfp inh,VDR inh
COc1cccc(CNS(=O)(=O)c2ccccc2Br)c1OC,-5%,19µM*,.,?
Cc1ccc(-c2c3c([nH]c(=S)c2C#N)CCCC3)o1,?,12µM*,8.9µM*,?
CN(C)CCC(=O)C(Cc1ccccc1)c1ccccc1 (configuration not stated),?,4.7µM*,.,45µM*
COc1ccc(C(=O)N/C(N)=N/c2nc3ccccc3o2)cc1,-4%,-10%,-1%,13%
Cc1ccc(NC(=O)c2ccc(-c3nn(C)c(=O)c4ccccc34)cc2)cc1,6%,4%,79µM*,3%
O=C(O)C1CN(c2ncccc2[N+](=O)[O-])C1,?,13µM*,20%,?
Clc1ccc(OCCCN2CCCCC2)c(Br)c1,?,0%,-22%,-3%
S=c1[nH]nc(C2CCCCC2)n1/N=C/c1c(Cl)cccc1Cl,?,30µM*,-10%,-4%
CC(C)CSC1=NSC2=NC(=O)/C(=C\c3coc4ccccc4c3=O)C(=N)N12,28µM*,17µM*,-20%,79µM*
Cc1cc(C(=O)O)c(C)n1-c1ccccc1,-5%,-2%,21%,-12%
O=C(CSc1n[nH]c(=O)[nH]c1=O)c1ccccc1[N+](=O)[O-],0%,?,-28%,-7%
Cc1ccc(Cc2c(-c3ccccc3)nc3ccc(Br)cn23)cc1,6.3µM*,-7%,.,.
COC(=O)c1ccccc1-c1ccc(C(c2c(C)[nH][nH]c2=O)c2c(C)[nH][nH]c2=O)o1,?,?,6%,?
S=c1ncc2[nH]c(=S)[nH]c2[nH]1,.,1.7µM*,.,32µM*
COC(=O)c1cc(Br)c(O)c(Br)c1,-20%,.,.,.

# Source: PubChem BioAssay (National Center for Advancing Translational Sciences (NCATS))
